# In the library only some 3% were active in any assay of this set; here they are far more common.
# SENP8 block-1 – SENP8 protease inhibition; Q96LD8; purified SENP8, Z-RLRGG-aminoluciferin cleavage, luminescence; inhibition, % at 10 µM; 330,000 compounds, 1.2% hits; AID 2540; in the data active = inhibition above about 50%
# SENP8 block-2 – SENP8 (human) protease inhibition | AID 602440 | inhibition, % at 20 µM | recombinant SENP8, Nedd8 substrate fluorescence | Q96LD8 | 360,000 compounds, 0.64% hits; in the data active = inhibition mostly above about 40%, no sharp cut-off; inactive = mostly below about 27%
# SENP7 block – SENP7 protease inhibition. Q9BQF6. recombinant SENP7, Z-RLRGG-aminoluciferin luminescence, 40 min. inhibition, % at 5 µM. 330,000 compounds, 1.5% hits. AID 434973;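 active = inhibition above about 50% at the single test dose, limit read from the data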;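 also: plate controls were DMSO with enzyme for no effect and no enzyme buffer wells for full effect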
# PPC-1+TRAIL kill – compounds killing PPC-1 cancer cells with TRAIL present (potentiator screen, no TRAIL-free arm). PPC-1 cells + TRAIL, ATPLite viability luminescence. cell killing (% activity), % at 4 µM or 5 µM. 220,000 compounds, 0.41% hits;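 active = cell killing above 50% in the first pass at 4 µM, then a duplicate retest at 5 µM averaging 50% or more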;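 also: plate controls were cells with TRAIL plus DMSO for no effect and medium-only wells lacking cells for full effect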
# TRAIL sens C8 – sensitizes caspase-8 expressing cells to TRAIL. inhibition (viability loss, TRAIL sensitization), % at 10 µM. 360,000 compounds, 1% hits. NB7+C8 cells + TRAIL, ATPlite viability luminescence;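 active = compounds causing at least 50% loss of cell viability in the single-dose screen, relative to plate controls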
# SENP6 block – blocks the human protease SENP6; Q9GZR1; Recombinant SENP6 catalytic domain, aminoluciferin luminescence; inhibition, % at 10 µM; 330,000 compounds, 1.8% hits; AID 2599;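 active = inhibition above about 50% at the single tested dose, limit read from the data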;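 also: plate controls were DMSO wells with enzyme for no effect and DMSO wells lacking enzyme for full effect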
# Target sequence (Q9GZR1 628-1112 limits assumed): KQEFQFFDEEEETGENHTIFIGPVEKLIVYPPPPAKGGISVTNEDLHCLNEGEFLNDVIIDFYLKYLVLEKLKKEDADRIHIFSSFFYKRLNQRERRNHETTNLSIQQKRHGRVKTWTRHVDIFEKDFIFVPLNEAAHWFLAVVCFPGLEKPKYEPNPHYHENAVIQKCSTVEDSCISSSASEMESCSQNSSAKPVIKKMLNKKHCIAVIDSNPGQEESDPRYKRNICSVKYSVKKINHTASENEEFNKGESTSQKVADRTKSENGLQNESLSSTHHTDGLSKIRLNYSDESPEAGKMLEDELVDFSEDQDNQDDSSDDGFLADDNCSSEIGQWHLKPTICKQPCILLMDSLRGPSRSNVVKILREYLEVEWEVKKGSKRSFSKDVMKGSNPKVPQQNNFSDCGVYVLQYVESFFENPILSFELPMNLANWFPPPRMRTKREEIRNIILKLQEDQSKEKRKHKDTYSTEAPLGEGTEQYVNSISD
# SENP8 inh conf – SENP8 (human) inhibition, single concentration confirmation | shares compounds with SENP8 block-2 | purified SENP8, Nedd8-AMC/pro-Nedd8 cleavage fluorescence, 30 min | inhibition, % at 25 µM | 1,400 compounds, 15% hits | AID 624319; in the data active = inhibition mostly above about 39%, no sharp cut-off; inactive = mostly below about 34%
# The depositor's hits bear a star; . = not tested or not shown.
SMILES,SENP8 block-1,SENP8 block-2,SENP7 block,PPC-1+TRAIL kill,TRAIL sens C8,SENP6 block,SENP8 inh conf
CCN1CCN(c2ccc([N+](=O)[O-])c(Sc3nc4ccccc4[nH]3)c2)CC1,0,41*,8,16,-1,-10,18
Cc1onc(-c2c(Cl)cccc2Cl)c1C(=O)NCCc1ccncc1,-7,-14,0,.,9,-6,.
Cc1ccc(CONC(=O)c2ccc(Cl)cc2)cc1,-2,8,9,.,4,-13,.
Cc1[nH][nH]c(=O)c1C(c1ccc(-c2ccccc2C(=O)O)o1)c1c(C)[nH][nH]c1=O,.,49*,.,6,-2,.,38*
CCOC(=O)c1nn(-c2ccc(OC)cc2)c(=O)c2c(N)scc12,3,41*,-6,26,8,25,53*
CCOC(=O)c1ccc(N2CSC3=C(C#N)C(c4ccc(OC)cc4OC)CC(=O)N3C2)cc1 (centres undefined),-7,52*,13,-25,20,-14,12
CN1CCN(C(=O)CCN2C(=O)/C(=C/c3cccc(Br)c3)SC2=S)CC1,-5,29,6,.,13,-3,.
Nc1[nH]c(N=NC(=O)c2ccc(F)cc2)c2ccccc12,0,-16,5,27,35,-4,.
COc1ccc(-n2sc3ccccc3c2=O)cc1,.,23,.,.,-7,.,.
Cc1ccc(S(=O)(=O)N[C@@H](CC(C)C)C(=O)N2CCC(C(=O)N[C@@H](Cc3ccccc3)C(=O)O)CC2)cc1,3,65*,-6,.,13,11,7
O=C(N/N=C/CCc1ccccc1)c1ccccc1,-3,47*,6,9,-19,-8,16
CC(=O)c1cccc(NC(=O)COC(=O)c2ccc3c(c2)OCCO3)c1,-3,42*,5,4,12,-1,-3
N#CC1=C(N)N=C(SCc2cccc3ccccc23)C(C(N)=O)C12CCCCC2 (centres undefined),-3,22,-7,-8,1,-11,.
CC1CC(=O)N(c2ccc(NCCc3ccc(O)cc3)c([N+](=O)[O-])c2)C1=O (centres undefined),-2,42*,-7,14,6,10,20
Cc1ccc(SCc2nnc(NC(=O)c3ccccc3)s2)cc1,2,40*,9,-13,2,3,12
Cc1cc(C)cc(OCC(=O)NNC(=S)NC(=O)C2CC2)c1,2,8,-5,.,6,-2,.
Cc1cc(C)nc(NC(=NCCc2c[nH]c3ccccc23)NC(=O)C(C)(C)C)n1,-3,46*,11,7,12,-16,20
COc1ccc2[nH]c(N=Nc3ccccc3C)c(O)c2c1,-13,18,4,17,-5,-9,.
O=C(c1cc(-c2cccc(Cl)c2)on1)N1CCCC1,-8,6,2,.,18,-12,.
CCOc1ccc(N2C(=O)CC(n3nc(C)cc3C)C2=O)cc1 (centres undefined),-4,45*,-2,5,9,-25,5
Cc1cccc(NC(=O)c2cccc(OC(=S)N3CCOCC3)c2)c1,22,9,28,.,-6,37,.
CN(C)/C=N/c1sc2c(c1C#N)CCCC2,-1,-198,-15,22,-7,-4,.
O[C@H]1C[C@H](c2ccccc2)N(Cc2cccs2)C[C@@H]1n1cc(C2CC2)nn1,.,9,.,.,-15,.,.
CCCOC(=O)c1cccc(NC(=O)C(C)(C)C)c1,1,42*,4,5,-2,14,-2
CCCOc1ccc(CCC(=O)N/N=C/c2ccco2)cc1,5,44*,4,-31,-2,-11,17
SMILES,SENP8 block-1,SENP8 block-2,SENP7 block,PPC-1+TRAIL kill,TRAIL sens C8,SENP6 block,SENP8 inh conf
Cc1cccc(/C=C2\CCC(C3CCCC3)C2=O)c1 (centres undefined),4,11,7,8,8,33,.
O=C(Cn1cc(COc2ccc(Cl)c(Cl)c2)nn1)NS(=O)(=O)c1ccccc1OC(F)(F)F,.,6,.,.,2,.,.
CC(=O)Nc1ccc(N=c2cc([N+](=O)[O-])cc(Cl)n2O)cc1,16,51*,18,.,4,2,28
Cc1cccc(NC(=O)c2csnn2)n1,-9,-7,-10,14,-1,-9,.
Cc1ccc(Cl)cc1NS(=O)(=O)c1ccc2oc(=O)ccc2c1,2,22,4,.,5,4,.
CCCc1cc(C(=O)Nc2ccccc2SC)no1,1,10,3,12,-14,22,.
Cc1cccc(C(=O)Nc2cccc3cccnc23)c1,1,14,21,.,13,45,.
Cc1cc(NC(=O)CCC(=O)N(CC(=O)NC2CCCC2)c2ccc(Cl)cc2)no1,-8,2,-12,.,4,-2,.
O=C(c1cccc2ccccc12)N1CCN(c2ccc([N+](=O)[O-])c(NCc3ccco3)c2)CC1,-3,42*,1,18,2,-9,10
[O-]/C(=C(\C(=S)NCc1ccco1)[n+]1ccccc1)c1ccccc1Br,2,42*,10,12,7,7,33
O=[N+]([O-])c1cc(C(F)(F)F)cc([N+](=O)[O-])c1N1CCN(S(=O)(=O)c2ccccc2)CC1,-4,40*,0,2,0,-6,10
CCSc1cc(N2CCCC2)nc(-c2ccc(Cl)cc2)n1,9,-53,9,.,2,8,.
COC(=O)C1CCCN1C(=O)COc1ccc(Cl)cc1Br (centres undefined),-1,2,7,5,-4,-8,.
O=C(NC1CCCCC1)C(C1CC1)N1CCc2ccccc2C1 (centres undefined),.,30,.,.,0,.,.
O=C(COC(=O)c1cc(S(=O)(=O)N2CCc3ccccc3C2)ccc1Cl)NCc1ccco1,4,42*,18,8,-20,19,57*
CN(Cc1ccccc1)C(=O)c1cccc(NC(=O)Cc2ccc(NC(=O)C3CCCN(C(=O)c4ccccc4)C3)cc2)c1 (centres undefined),.,-12,.,.,-1,.,.
COc1ncccc1C(=O)N1CCCC(C(=O)c2cc(F)ccc2F)C1 (centres undefined),0,12,-3,26,2,-3,.
CCCCOc1ccc(/C=N/NC(=S)Nc2cccc(C)c2C)cc1,1,40*,12,3,-3,3,5
COc1nc(-c2ccccc2)ccc1-c1noc(-c2cccs2)n1,-30,-170,-4,.,-15,-50,.
Cc1ccc(S(=O)(=O)N2CCOCC2)cc1C(=O)OCC(=O)N1CCc2ccccc2C1,.,51*,.,42,15,.,37
CC(C)N(C(=O)CSc1nn2c(=O)c(C(C)(C)C)nnc2s1)c1ccccc1,0,40*,0,16,-3,-13,10
CC(=O)/C(=N/Nc1ccccc1[N+](=O)[O-])N1CCCc2ccccc21,4,41*,8,0,12,0,27

# Screening results deposited in PubChem by Sanford-Burnham Center for Chemical Genomics.
